For 15 molecules, remaining activity results are on record in PubChem BioAssay.

Calls of active or inactive are those of the source. No rule for the calls is given here.

A word on the remaining activity: it is the signal under treatment as a percentage of the control signal.

The subject of the test is Aerobactin synthetase IucA (Klebsiella pneumoniae, hypervirulent). Description: IucA enzyme inhibition, biochemical, LOPAC library, absorbance readout (AID 1346212).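 Also: 100% = no compound wells and 0% = no enzyme wells.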 To be noted: IucA enzyme assay, absorbance (OD) readout; hits give low values;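 tested at 8 µM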.
As for `CN(C)C(N)=NCCC[C@H](N)C(=O)O`, the remaining activity is 97.3% (inactive). For the molecule `O=c1[nH]c2cc(Cl)ccc2c(O)c1-c1cccc(Oc2ccccc2)c1`, the remaining activity is 120% (inactive).

In the case of `C[N+](C)(C)CCOP(=O)(O)OP(=O)([O-])OC[C@H]1O[C@@H](n2ccc(N)nc2=O)[C@H](O)[C@@H]1O`, the remaining activity was 115% (inactive). In the case of `O=C(O)C1CCCN(CCC=C(c2ccccc2)c2ccccc2)C1` (stereo not given), the remaining activity is 86.8% (inactive).

Take `C[C@H]1C[C@H]2[C@@H]3CCC4=CC(=O)C=C[C@]4(C)[C@@]3(F)[C@@H](O)C[C@]2(C)[C@@]1(O)C(=O)CO`: the remaining activity was 114% (inactive). To `O=C(O)Cc1ccc(O)c(O)c1` belongs 107% (inactive); to `N#C/C(=C\c1ccc(O)c(O)c1)C(=O)NCc1ccccc1`, 101% (inactive). As for `Brc1ccc([C@H]2CN3CCSC3=N2)cc1`, the remaining activity is 105% (inactive). As for `O=C(OCCN1CCOCC1)C1(c2ccccc2)CCCCC1`, the figure is 123% (inactive); as for `C[C@H](Cc1ccccc1)Nc1ncnc2c1ncn2[C@@H]1O[C@H](CO)[C@H](O)C1O` (stereo not given in full), 118% (inactive). On to `COC(=O)[C@H](NC(=O)c1cc(-c2ccccc2)nc2ccccc12)c1ccccc1`, for which the remaining activity was 97.3% (inactive).

In the case of `NCCNS(=O)(=O)c1cccc2c(Cl)cccc12`, the remaining activity was 96.1% (inactive). In the case of `C[C@]12CC[C@@H]3c4ccc(O)cc4CC[C@H]3[C@@H]1CC[C@@H]2O`, the remaining activity is 99.8% (inactive). As for `CCn1c(=O)[nH]c2cc(Cl)c(Cl)cc21`, the figure is 98.7% (inactive); as for `FC(F)(F)c1cc(CO[C@H]2CCCN[C@H]2c2ccccc2)cc(C(F)(F)F)c1`, 107% (inactive).
